From PubChem BioAssay AID1159580 (chemical genetic matrix, 2015)
The whole screen tested about 5,500 compounds, of which about 2,000 (36%) were called active. About 18% were inconclusive and are not listed. Rule as the data show it: active = normalized growth mostly below about 0.91 (no sharp cut-off); inconclusive = no clear call, values can overlap the other calls; inactive = mostly above about 0.92. The list shows a part of the results.

Assay: chemical genetic growth profiling, strain panel (AID 1159580);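 also: tested at 20 µM; growth read once vehicle control cultures reached saturation at 30 °C; 1 = growth at the plate median or of vehicle wells; lower values mean less growth of the strain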
Conditions: growth OD

Measured: normalized growth

CCCCCCCCCCCCCCCCCCOCC(O)CO (stereo not drawn)
inactive: S. cerevisiae deletion strains, locus YJR043C, strain POL32, stronger effect = lower value 1.01 | S. cerevisiae deletion strains, locus YJR066W, strain TOR1, stronger effect = lower value 0.965 | S. cerevisiae deletion strains, locus YKL009W, strain mrt4, stronger effect = lower value 1.04 | S. cerevisiae deletion strains, locus YKL068W, stronger effect = lower value 1.01 | S. cerevisiae deletion strains, locus YKL085W, strain MDH1 (second series), stronger effect = lower value 0.986 | S. cerevisiae deletion strains, locus YKL085W, strain MDH1, stronger effect = lower value 0.986 | S. cerevisiae deletion strains, locus YKL160W, strain elf1, stronger effect = lower value 1.01 | S. cerevisiae deletion strains, locus YKR001C, strain vps1, stronger effect = lower value 1.04 | S. cerevisiae deletion strains, locus YKR026C, strain gcn3, stronger effect = lower value 1 | S. cerevisiae deletion strains, locus YKR091W, strain srl3, stronger effect = lower value 0.995 | S. cerevisiae deletion strains, locus YLL001W, strain dnm1, stronger effect = lower value 0.997 | S. cerevisiae deletion strains, locus YLL026W, stronger effect = lower value 0.983 | S. cerevisiae deletion strains, locus YLL041C, strain sdh2, stronger effect = lower value 0.997 | S. cerevisiae deletion strains, locus YLR027C, strain aat2, stronger effect = lower value 0.998 | S. cerevisiae deletion strains, locus YLR039C, strain RIC1, stronger effect = lower value 1.04 | S. cerevisiae deletion strains, locus YLR058C, strain SHM2, stronger effect = lower value 0.999 | S. cerevisiae deletion strains, locus YLR102C, strain apc9, stronger effect = lower value 1.01 | S. cerevisiae deletion strains, locus YLR113W, strain HOG1, stronger effect = lower value 0.995 | S. cerevisiae deletion strains, locus YLR221C, strain rsa3, stronger effect = lower value 1 | S. cerevisiae deletion strains, locus YLR258W, strain gsy2, stronger effect = lower value 0.975 | S. cerevisiae deletion strains, locus YLR262C, strain YPT6 (second series), stronger effect = lower value 1 | S. cerevisiae deletion strains, locus YLR262C, strain YPT6, stronger effect = lower value 1.01 | S. cerevisiae deletion strains, locus YLR268W, strain sec22, stronger effect = lower value 1.05 | S. cerevisiae deletion strains, locus YLR320W, strain mms22, stronger effect = lower value 0.979 | S. cerevisiae deletion strains, locus YLR330W, strain CHS5, stronger effect = lower value 1.02 | S. cerevisiae deletion strains, locus YLR342W, strain FKS1 (second series), stronger effect = lower value 1.04 | S. cerevisiae deletion strains, locus YLR342W, strain FKS1, stronger effect = lower value 0.987 | S. cerevisiae deletion strains, locus YLR357W, strain rsc2, stronger effect = lower value 0.932 | S. cerevisiae deletion strains, locus YLR370C, strain arc18, stronger effect = lower value 0.998 | S. cerevisiae deletion strains, locus YLR371W, strain rom2, stronger effect = lower value 1.02 | S. cerevisiae deletion strains, locus YLR384C, strain iki3, stronger effect = lower value 0.986 | S. cerevisiae deletion strains, locus YLR418C, strain cdc73, stronger effect = lower value 0.976 | S. cerevisiae deletion strains, locus YML016C, strain PPZ1, stronger effect = lower value 1.01 | S. cerevisiae deletion strains, locus YML032C, strain rad52, stronger effect = lower value 0.983 | S. cerevisiae deletion strains, locus YML120C, strain ndi1, stronger effect = lower value 1.01 | S. cerevisiae deletion strains, locus YML124C, strain tub3, stronger effect = lower value 1 | S. cerevisiae deletion strains, locus YMR058W, strain fet3, stronger effect = lower value 0.999 | S. cerevisiae deletion strains, locus YMR078C, strain ctf18, stronger effect = lower value 1 | S. cerevisiae deletion strains, locus YMR125W, strain sto1, stronger effect = lower value 0.955 | S. cerevisiae deletion strains, locus YMR129W, stronger effect = lower value 0.989 | S. cerevisiae deletion strains, locus YMR205C, strain PFK2, stronger effect = lower value 0.96 | S. cerevisiae deletion strains, locus YMR223W, strain ubp8, stronger effect = lower value 1.01 | S. cerevisiae deletion strains, locus YMR231W, strain pep5, stronger effect = lower value 0.993 | S. cerevisiae deletion strains, locus YMR263W, strain SAP30, stronger effect = lower value 1 | S. cerevisiae deletion strains, locus YMR307W, strain GAS1, stronger effect = lower value 1.01 | S. cerevisiae deletion strains, locus YNL067W, strain RPL9B, stronger effect = lower value 1.01 | S. cerevisiae deletion strains, locus YNL071W, strain lat1, stronger effect = lower value 1 | S. cerevisiae deletion strains, locus YNL128W, strain TEP1, stronger effect = lower value 1.02 | S. cerevisiae deletion strains, locus YNL183C, strain NPR1, stronger effect = lower value 0.974 | S. cerevisiae deletion strains, locus YNL209W, strain ssb2, stronger effect = lower value 0.999 | S. cerevisiae deletion strains, locus YNL233W, strain BNI4, stronger effect = lower value 1.01 | S. cerevisiae deletion strains, locus YNL248C, strain rpa49, stronger effect = lower value 1.01 | S. cerevisiae deletion strains, locus YNL250W, strain rad50, stronger effect = lower value 1 | S. cerevisiae deletion strains, locus YNL271C, strain bni1, stronger effect = lower value 1 | S. cerevisiae deletion strains, locus YNL298W, strain CLA4, stronger effect = lower value 1 | S. cerevisiae deletion strains, locus YNL307C, strain MCK1, stronger effect = lower value 1.01 | S. cerevisiae deletion strains, locus YNL322C, strain KRE1 (second series), stronger effect = lower value 0.998 | S. cerevisiae deletion strains, locus YNR049C, strain mso1, stronger effect = lower value 0.995 | S. cerevisiae deletion strains, locus YNR052C, strain pop2, stronger effect = lower value 0.999 | S. cerevisiae deletion strains, locus YOL012C, strain htz1 0.72 | S. cerevisiae deletion strains, locus YOL147C, strain pex11, stronger effect = lower value 1 | S. cerevisiae deletion strains, locus YOR001W, strain rrp6, stronger effect = lower value 0.996 | S. cerevisiae deletion strains, locus YOR061W, strain CKA2, stronger effect = lower value 1 | S. cerevisiae deletion strains, locus YOR069W, strain VPS5, stronger effect = lower value 1.01 | S. cerevisiae deletion strains, locus YOR070C, strain gyp1, stronger effect = lower value 0.997 | S. cerevisiae deletion strains, locus YOR080W, strain dia2, stronger effect = lower value 0.977 | S. cerevisiae deletion strains, locus YOR083W, strain WHI5, stronger effect = lower value 1.02 | S. cerevisiae deletion strains, locus YOR106W, strain vam3, stronger effect = lower value 1.01 | S. cerevisiae deletion strains, locus YOR136W, strain idh2, stronger effect = lower value 1.02 | S. cerevisiae deletion strains, locus YOR144C, strain elg1, stronger effect = lower value 1.01 | S. cerevisiae deletion strains, locus YOR184W, strain ser1, stronger effect = lower value 0.995 | S. cerevisiae deletion strains, locus YOR231W, strain MKK1, stronger effect = lower value 1 | S. cerevisiae deletion strains, locus YOR265W, strain rbl2, stronger effect = lower value 0.987 | S. cerevisiae deletion strains, locus YOR270C, strain vph1, stronger effect = lower value 1.03 | S. cerevisiae deletion strains, locus YOR290C, strain snf2, stronger effect = lower value 0.973 | S. cerevisiae deletion strains, locus YOR316C, strain cot1, stronger effect = lower value 0.997 | S. cerevisiae deletion strains, locus YPL051W, strain arl3, stronger effect = lower value 1.01 | S. cerevisiae deletion strains, locus YPL078C, strain atp4, stronger effect = lower value 1.01 | S. cerevisiae deletion strains, locus YPL106C, strain sse1, stronger effect = lower value 0.953 | S. cerevisiae deletion strains, locus YPL240C, strain hsp82, stronger effect = lower value 0.985 | S. cerevisiae deletion strains, locus YPL241C, strain CIN2, stronger effect = lower value 0.998 | S. cerevisiae deletion strains, locus YPL256C, strain CLN2, stronger effect = lower value 0.983 | S. cerevisiae deletion strains, locus YPR119W, strain clb2, stronger effect = lower value 1 | S. cerevisiae deletion strains, locus YPR141C, strain kar3, stronger effect = lower value 1 | S. cerevisiae deletion strains, locus YPR163C, strain tif3, stronger effect = lower value 1.02 | S. cerevisiae deletion strains, locus YPR167C, strain met16, stronger effect = lower value 1.02 | S. cerevisiae deletion strains, strain wtn01, stronger effect = lower value 1.04 | S. cerevisiae strains, strain wild type, stronger effect = lower value 0.995
